APP 5UTR inh: inhibitors of APP translation via 5'UTR reporter, primary screen, APP 5'UTR luciferase, SH-SY5Y cells; SH-SY5Y APP 5'UTR-luciferase reporter, luminescence; inhibition, % at 2 µM; 190,000 tested, 0.82% active;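 active = inhibition above a set limit, derived from the sample mean plus 3 SD, cut at about 45% in these data; inconclusive = one replicate passes the limit while the other fails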
aSyn 5UTR inh: MLPCN primary screen, SNCA 5' untranslated region; alpha-synuclein 5'UTR reporter, inhibitor activity; inhibition, % (tested at 7.5 µM); 300,000 tested, 0.82% active; in the data active = inhibition above about 60%; inconclusive = no clear call, values can overlap the other calls;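 also: H4 neuroglioblastoma cells stably carrying SNCA 5'UTR luciferase fusion; 0% = DMSO wells and 100% = positive control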
IEC-6 tox: cytotoxicity in IEC-6 intestinal epithelial cells, primary screen, cytotoxicity control for KLF5 inhibitor project, cell-based, luminescence | AID 1825, 2009 | inhibition, % at 5 µM | IEC-6 cytotoxicity, luminescence viability | 290,000 tested, 0.78% active; in the data active = inhibition above about 22%;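 also: 0% = plate median of test compound wells and 100% = cytotoxic reference compound wells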
BaF3 tox: parental Ba/F3 cell viability inhibition, counter-screen for JAK2V617F inhibitor project, murine pro-B, CellTiter-Glo luminescence | CellTiter-Glo ATP luminescence | inhibition, % at 5.6 µM | 220,000 tested, 1.1% active | AID 1486, 2009;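 active = inhibition above a per-campaign cutoff, the mean inhibition of all tested compounds plus 3 SD, cut at about 27% in these data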;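 also: 0% = DMSO wells and 100% = JAK Inhibitor I control wells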
Ba/F3 V617F tox: reduced viability of JAK2V617F-dependent Ba/F3 cells, primary screen, JAK2V617F inhibitor project, cell-based, Ba/F3 EpoR-JAK2V617F, luminescence; ATP luminescence; inhibition, % at 5.6 µM; 220,000 tested, 1.1% active;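 active = inhibition above the campaign mean plus 3 SD over all tested compounds, cut at about 24% in these data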;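 also: cytokine-independent growth of Ba/F3 cells driven by EpoR plus mutant JAK2; 0% = DMSO-treated cells and 100% = JAK inhibitor I control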
KLF5 inh: KLF5 expression inhibitors, primary screen, DLD-1 cells, luminescence. DLD-1 KLF5 promoter-luciferase reporter. inhibition, % at 5 µM. 290,000 tested, 0.23% active. AID 1700, 2009;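 active = inhibition above a per-plate limit of that plate's mean compound inhibition plus 3 SD, cut at about 60% in these data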;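 also: 0% = DMSO wells and 100% = LY294002 at 200 µM; higher means less KLF5 promoter-driven luciferase light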
The depositor's hits bear a star; ? = inconclusive; . = not tested or not shown. This is a sample that favours compounds with a hit; in the whole collection about 2.2% have one here.

SMILES | APP 5UTR inh | aSyn 5UTR inh | IEC-6 tox | BaF3 tox | Ba/F3 V617F tox | KLF5 inh
COc1ccccc1OCCSc1nc2ccccc2c(=O)[nH]1 | -12 | -4 | 3 | 95* | 1 | -36
CCc1nc(CN2CCCC(C(=O)c3ccc4c5c(cccc35)CC4)C2)c(C)[nH]1 (stereo unspecified) | -4 | 31 | 10 | 82* | 3 | -13
COc1ccc(C2=NOC(C(=O)NCc3ccccc3)C2)cc1 (stereo unspecified) | 30 | -16 | 27* | 3 | 3 | 35
O=C(CN1C(=O)c2ccccc2S1(=O)=O)c1ccc(OC(F)F)cc1 | . | 86* | -9 | . | . | 3
O=C(CC1C(=O)NCCN1Cc1c(F)cccc1Cl)NCCc1ccccn1 (stereo unspecified) | 8 | 3 | 1 | 8 | 3 | -21
Cc1cccc(C(=O)OCC(=O)NCCNC(=O)COC(=O)c2cccc(C)c2C)c1C | . | 12 | 0 | . | . | -24
O=C(NNC(=O)c1ccccc1OCc1ccccc1)c1ccccc1O | . | 65* | 8 | . | . | 50
COc1ccc(CCNc2nc(-c3sc(C)nc3C)cs2)cc1OC | 55* | 18 | 1 | 4 | -1 | -19
CCCc1n(CC)c2ccccc2[n+]1CC(O)COC1CCCCC1 (stereo unspecified) | 4 | 25 | 2 | 50* | 33* | 21
Cc1cc([N+](=O)[O-])nn1CC(=O)NCc1ccc(Cl)cc1 | . | 5 | 0 | . | . | -14
CC1=Nc2cc(C(=O)NCCCN3CCOCC3)ccc2Sc2c(C)ccc(C)c21 | . | 41 | 18 | . | . | -8
CC1=CC(C)[C@H](/C=N/n2c(=O)[nH]c3c([nH]c4ccc(C)cc43)c2=O)C(C)C1 (stereo partly specified) | 14 | -10 | 9 | 6 | 6 | -9
CCC1C(=O)NCCN1C(=O)c1ccc(OC)c(OC2CCN(C(C)=O)CC2)c1 (stereo unspecified) | . | 15 | -4 | . | . | -38
COCc1c(C(C)C)nc(C(C)C)c(/C=C/[C@@H](O)C[C@@H](O)CC(=O)O)c1-c1ccc(F)cc1 | . | 115* | . | . | . | .
COc1ccc(CCn2c(N)c(C(=O)NCc3ccco3)c3nc4ccccc4nc32)cc1 | -6 | -3 | 2 | 38* | 37* | -18
COc1ccccc1C(=O)NCC(=O)N/N=C/c1ccc([N+](=O)[O-])cc1 | 5 | 3 | -1 | 48* | -1 | -4
O=c1c2ccccc2[nH]c(=S)n1CCCN1CCN(c2ccccc2F)CC1 | . | 25 | 16 | . | . | 7
CCOC(=O)C1CCN(C(=O)c2cc(S(=O)(=O)N3CCc4ccccc43)ccc2OC)CC1 | . | 8 | . | . | . | .
COc1cc(/C=N/NC(=S)Nc2cccc(C(=O)O)c2)ccc1O | 12 | 70* | 7 | 6 | 5 | 29
Cc1cc(C)cc(C(=O)Nn2cnnc2)c1 | . | -1 | -2 | . | . | -36
Cc1ccc(C(=O)NC(N2CCCC2)C(Cl)(Cl)Cl)cc1 (stereo unspecified) | -6 | -13 | 2 | 1 | -4 | -12
O=C(Nc1cccc([N+](=O)[O-])c1)c1cc(S(=O)(=O)N2CCOCC2)cs1 | . | 5 | 2 | . | . | -20
Cc1cccc2sc(NNC(=O)c3ccc(S(=O)(=O)N4CC(C)CC(C)C4)cc3)nc12 (stereo unspecified) | 15 | 81* | 2 | 13 | -1 | 15
O=c1cc(O)n(Cc2ccc(F)cc2)c(=O)[nH]1 | . | -22 | -10 | . | . | -41
CCc1ccc(-c2nc(CSCC(=O)NC3CC3)c(C)o2)cc1 | . | 71* | -6 | . | . | 42
SMILES | APP 5UTR inh | aSyn 5UTR inh | IEC-6 tox | BaF3 tox | Ba/F3 V617F tox | KLF5 inh
COc1ccc(Br)cc1-c1nc(CCl)cs1 | -27 | -33 | 2 | 3 | -3 | -7
COc1ccc(C(O)C(CN2CCOCC2)c2ccccc2)cc1F (stereo unspecified) | -7 | 26 | -3 | 6 | 2 | -45
CC(CCc1ccccc1)NC(=O)C(Cc1ccccc1)NC(N)=O (stereo unspecified) | . | 12 | -2 | . | . | 15
Cn1cccc/c1=N\c1cccc[n+]1C | . | 9 | 1 | 63* | 73* | -13
O=C(CN1C(=O)c2ccccc2S1(=O)=O)c1ccc(F)cc1 | . | 92* | -2 | 1 | 0 | -15
COc1ccc(C(=O)Nc2c(Cl)cc(Cl)cc2C(=O)N2CCOCC2)cc1 | -8 | 6 | 1 | 8 | 1 | -32
Cc1nc2scc(C)n2c(=O)c1S(=O)(=O)N1CCN(c2ccc([N+](=O)[O-])cc2)CC1 | . | 12 | 0 | . | . | -34
S=C(Nc1cccc(Cl)c1Cl)N1CCC2(CC1)OCCO2 | -10 | -36 | 5 | 30* | 3 | 1
CCn1c(C(=O)OC)cc2c1ccn2-c1ccc(F)cc1 | -80 | -157 | 4 | 0 | -2 | -22
CC(C)(C)c1ccccc1NC(=S)NC1CCCC1 | . | -3 | 9 | . | . | -10
CN1/C(=C\C(=O)C[n+]2cccc(C(N)=O)c2)C(C)(C)c2ccccc21 | -12 | 12 | -6 | 0 | -2 | -4
CCN1CCN(S(=O)(=O)c2ccc(C(=O)Nc3sc4c(c3C(N)=O)CCN(CC)C4)cc2)CC1 | . | -7 | -1 | . | . | -5
CCCCN(C(=O)c1ccc2c(c1)OCCO2)c1c(N)n(CC(C)C)c(=O)[nH]c1=O | . | 16 | . | . | . | .
c1ccc(CC2CCN(c3ncnc4sccc34)CC2)cc1 | -25 | -4 | 7 | 44* | 37* | 16
COc1cccc(C2C3=C(Nc4[nH]n(-c5ccccc5)c(=O)c42)c2ccccc2C3=O)c1 (stereo unspecified) | 12 | . | 2 | 5 | -1 | -16
C[n+]1ccccc1COc1ccc(C(C)(C)C)cc1 | 1 | 30 | 0 | 68* | 73* | 0
Cc1c(NC(=S)/C=C2\N(C)c3ccccc3C2(C)C)c(=O)n(-c2ccccc2)n1C | 8 | 2 | -7 | 50* | 8 | -55
CC(C)C[C@@H]1NC(=O)N(CCCn2ccnc2)C1=O | . | -5 | 10 | . | . | -24
FC(F)(F)c1ccccc1NC(=S)NN=C1CCCCCC1 | 93* | -18 | 7 | 0 | -2 | -14
CCCCCCCC(=O)N/N=C/c1ccc([N+](=O)[O-])o1 | -21 | -18 | 2 | 12 | 3 | -12
O=[N+]([O-])c1ccc(Sc2nc3ccccc3o2)c([N+](=O)[O-])c1 | 63* | -16 | 0 | 10 | 22 | -6
CS(=O)(=O)N1CCN(c2c(Cl)cccc2[N+](=O)[O-])CC1 | 0 | -38 | 1 | 51* | 4 | -7

Screening data from PubChem BioAssay.
